# Compound activity (PubChem BioAssay)
# IMPase Li inh = qHTS Assay for Identifying the Cell-Membrane Permeable IMPase Inhibitors: Potentiation with Lithium. CHO-M1 cells, IP1 TR-FRET (IP-One), carbachol + lithium. Potency, µM (doses to about 59.4 µM), without a hit: at the highest dose activity, negative = IMPase inhibition, usual class: inhibitors. 0.35% of 210,000 active;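 also: IP1 builds up when IMPase is blocked and the TR-FRET signal falls; potency is read from the fitted curve at half-maximal effect; plate controls were basal vehicle for no effect and high inhibitor control for full effect; nearly all actives have a fitted effect of over 50% in size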
#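 Test compounds were applied to CHO-M1 cells previously cultured for 16–30 h at 2000 per well. A small lithium amount accompanied them; after 30 min at 37C, IP1 was quantified by TR-FRET.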
# NPSR antag = qHTS Assay for Antagonists of the Neuropeptide S Receptor: cAMP Signal Transduction; 1% of 220,000 active; AID 1461, 2008; Potency, µM (doses to about 38.3 µM), inactives show top-dose activity change, negative = inhibition, actives largely listed as inhibitors; CHO-NPSR cells, cAMP TR-FRET, antagonist mode; also: potency is read from the fitted curve at half-maximal effect; nearly all actives have a fitted effect of over 50% in size
# ALOX12 inhib = qHTS Assay for Inhibitors of 12-hLO (12-human lipoxygenase); 0.12% of 150,000 active; Potency, µM (top dose mostly 57.1 µM), for the others: at the top dose activity change, negative = inhibition, most hits filed as inhibitors; purified 12-hLO, xylenol orange hydroperoxide absorbance; Polyunsaturated fatty acid lipoxygenase ALOX12 (Homo sapiens), P18054; also: potency is read from the fitted curve at half-maximal effect; nearly all actives have a fitted effect of over 55% in size
#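 Hydroperoxide formation by human 12-lipoxygenase from 40 uM arachidonic acid was followed colorimetrically via ferric-xylenol orange complex, using the 573/405 nm absorbance ratio. Enzyme concentration was 150 nM, with 30 min reaction at room temperature.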
# IMPase inh = qHTS Assay for Identifying the Cell-Membrane Permeable IMPase Inhibitors | inhibition (IP1 accumulation), % at 46.1 µM | CHO-M1 cells, IP1 accumulation, HTRF TR-FRET ratio | AID 901, 2007 | 120,000 tested, under 10 active; active = well fitted curve in the direction sought with a large enough effect in the signal ratio, not every such curve was filed as active; inconclusive = small, poorly fitted or top-dose-only effect, or a change in a side signal; inactive = no such curve, though single readings can be large or run the other way; the % refers to the signal ratio;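 also: cells stimulated with carbachol in lithium chloride buffer; plate controls were DMSO basal wells for no effect and reference inhibitor wells for full effect; higher means more IMPase inhibition seen as more IP1 and lower FRET ratio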
# Target sequence (P97697 whole entry, looked up): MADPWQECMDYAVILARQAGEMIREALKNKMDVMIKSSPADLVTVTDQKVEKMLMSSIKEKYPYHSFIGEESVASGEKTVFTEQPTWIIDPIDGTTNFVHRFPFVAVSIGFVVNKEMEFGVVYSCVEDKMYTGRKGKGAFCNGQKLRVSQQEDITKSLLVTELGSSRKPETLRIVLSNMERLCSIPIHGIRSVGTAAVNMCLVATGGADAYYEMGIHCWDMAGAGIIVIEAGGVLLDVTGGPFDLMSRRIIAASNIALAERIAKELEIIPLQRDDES
#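 The IP-One HTRF competitive assay in carbachol-stimulated CHO-M1 cells quantifies cellular IP1. Compounds spanned up to 46 uM final, and activity is expressed as AC50 from concentration-response fits of the ratio and donor data.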
# ALDH1A1 block = qHTS Assay for Inhibitors of Aldehyde Dehydrogenase 1 (ALDH1A1); Aldehyde dehydrogenase 1A1 (Homo sapiens), P00352; Purified ALDH1A1, NADH fluorescence, propionaldehyde substrate; Potency, µM (highest dose often 75.3 µM), for inactives: at the top dose activity, negative = inhibition, actives largely listed as inhibitors; 7.3% of 220,000 active; AID 1030, 2008; active = well fitted inhibition curve with a large enough effect, not every such curve was filed as active; inconclusive = small, poorly fitted or top-dose-only effect, or another doubt; inactive = no such curve, though single readings can be large or run the other way;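 also: potency is read from the fitted curve at half-maximal effect; plate controls were no enzyme wells and a reference inhibitor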
# HPGD inh = qHTS Assay for Inhibitors of HPGD (15-Hydroxyprostaglandin Dehydrogenase). 15-hydroxyprostaglandin dehydrogenase [NAD(+)] (Homo sapiens), P15428. purified HPGD, NADH fluorescence kinetic, PGE2 substrate. Potency, µM, inactives show at the highest dose activity change, negative = inhibition, hits mostly inhibitors. 4.3% of 150,000 active. AID 894, 2007; active = well fitted inhibition curve with a large enough effect, not every such curve was filed as active; inconclusive = small, poorly fitted or top-dose-only effect, or another doubt; inactive = no such curve, though single readings can be large or run the other way; also: potency is read from the fitted curve at half-maximal effect
# Target sequence (P15428 whole entry, looked up): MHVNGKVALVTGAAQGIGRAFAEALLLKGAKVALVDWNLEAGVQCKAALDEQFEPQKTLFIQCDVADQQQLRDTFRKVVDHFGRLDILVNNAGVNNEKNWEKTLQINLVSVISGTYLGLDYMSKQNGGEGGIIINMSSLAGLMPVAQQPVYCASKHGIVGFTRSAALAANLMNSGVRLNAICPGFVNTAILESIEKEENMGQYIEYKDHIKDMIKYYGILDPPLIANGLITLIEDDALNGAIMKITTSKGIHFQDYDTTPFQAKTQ
#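 NADH formation kinetics: reaction with 30 uM PGE2 and 1 mM NAD+ (final), 20 nM enzyme, Tris-HCl pH 8 with Tween 20, after 15 min compound preincubation at room temperature. Fluorescence change, last versus first of five reads.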
# Starred values were filed as active, the others as inactive; ? = inconclusive; . = not tested or not shown; [ ] = dose if it differs, or a comment. In the library only some 8.9% were active in any assay of this set; here they are far more common. Unless noted, calls follow the shape of the dose curve; as a rule, active = well fitted curve in the direction sought with a large enough effect; inconclusive = small, poorly fitted or top-dose-only effect, or another doubt; inactive = no such curve, though single readings can be large; an effect the other way counts as inactive or inconclusive. Unless noted, % is scaled to controls: 0 for no effect and ±100 for the full control effect.
SMILES,IMPase Li inh,NPSR antag,ALOX12 inhib,IMPase inh,ALDH1A1 block,HPGD inh
COCCn1nnnc1C(c1ccccc1)N1CCN(C)CC1 (configuration not stated),6%[38.3 µM],4%[46.1 µM],4%,8,2%,-2%
CCc1sc2nc(SCC(=O)Nc3cc(C)on3)n(-c3cccc(OC)c3)c(=O)c2c1C,?,-12%[46.1 µM],-1%,-18,?,-18%
Cc1cc2oc3c(c(=O)c2cc1C)C(c1ccc(C(C)C)cc1)N(CCCN1CCOCC1)C3=O (configuration not stated),11%,-9%,5%,.,4µM*,-19%
CC(=O)Oc1cc(-c2coc3cc(OC(C)=O)c(OC(C)=O)c(OC(C)=O)c3c2=O)cc(OC(C)=O)c1OC(C)=O,14%,.,3%,.,?,7.9µM*
O=C1C2=C(S[C@@H]3O[C@H](CO)[C@@H](O)[C@H](O)[C@H]3O2)C(=O)c2ccccc21,11%,.,.,.,1.4µM*,?
O=C(CCCCn1c(=O)c2ccccc2n(Cc2ccc(Cl)cc2)c1=O)NCc1ccco1,2%[38.3 µM],-13%[46.1 µM],-3%,9,-4%,-26%
CCOc1ccc(/C(C)=N/N2C(=O)C(CC(=O)Nc3ccc(OC)cc3[N+](=O)[O-])SC2=Nc2cccc(C)c2C)cc1 (configuration not stated),1%,-7%,-2%,.,14µM*,?
CCO/C=C/C(O)(CNC(=O)c1ccc(C(C)(C)C)cc1)C(F)(F)F (configuration not stated),-1%,-9%,-7%,.,-7%,25µM*
CC(=O)c1sc2nc(CSc3nncn3C)[nH]c(=O)c2c1C,?,-7%,.,.,?,.
Cc1ccc2nc(NC(=O)CCNS(=O)(=O)c3ccc(Br)s3)sc2c1,21%[38.3 µM],?,?,7,3%,-7%
Cc1cc(OCC(=O)O/N=C(\N)Cc2cccs2)ccc1Br,15%[38.3 µM],-12%[46.1 µM],2%,-1,6%,4%
Cc1ccnc(NC(=S)NC(=O)/C=C/c2ccco2)c1,0%[38.3 µM],-13%[46.1 µM],-16%,-2,?,-14%
CCS(=O)(=O)N1CCC(C(=O)NCCCN2CCCCCC2)CC1,3%,-7%[46.1 µM],-5%,-2,6%,9%
CCOC(=O)C1=C(O)c2ccccc2C(=O)/C1=C\c1ccc(CC)cc1,17%,?,?,9,19µM*,0.89µM*
O=C(O)c1cccnc1SC1CC(=O)N(c2ccccc2)C1=O (configuration not stated),.,9%,.,.,.,.
Cc1ccc(N2C(=O)C(CC(=O)Nc3cccc(F)c3)N(C3CC3)C2=O)cc1 (configuration not stated),3%,-1%,.,.,20µM*,.
CCC(C)NC(=O)CSc1nnc(-c2c[nH]c3ccccc23)o1 (configuration not stated),9%,-2%,.,.,3%,.
Cc1cc(C)nc(SCC2COc3ccccc3O2)n1 (configuration not stated),-15%[38.3 µM],-10%[46.1 µM],1%,8,-4%,-23%
O=C(C(=O)N1CCOCC1)c1cn(CC(=O)N2CCc3ccccc3C2)c2ccccc12,3%,12%,.,.,20µM*,.
COc1ccc(S(=O)(=O)NC(CC(=O)NCc2ccco2)C(C)C)cc1 (configuration not stated),1%,-7%[46.1 µM],6%,-5,5%,1%
COC(=O)c1c(NC(=O)CN2CCC3(O)CCCCC3C2c2ccc(F)cc2)sc(C)c1C (configuration not stated),2%,-47%,3%,.,25µM*,-21%
COC(=O)c1ccccc1,13%,.,-3%,.,8%,-5%
Cc1ccc(NS(=O)(=O)c2cccc(C(=O)N/N=C/c3c(C)nn(-c4ccccc4)c3N3CCCC3)c2)c(C)c1,4%,-32%,-6%,.,0%,-24%
COc1ccc(S(=O)(=O)Oc2ccc3c(c2)O/C(=C\c2cccnc2)C3=O)cc1,18%[38.3 µM],-25%[46.1 µM],-4%,-5,7.9µM*,16µM*
O=C(NC(=S)Nc1ccccc1N1CCOCC1)c1cccs1,6%,-3%,?,.,40µM*,-14%
Cc1ccc(N/N=C(\C#N)C(N)=S)c(C)c1,4%,-20%,-16%,.,?,14µM*
